In PubChem BioAssay (NCI):
The panel holds about 83,000 compounds, 20% with a hit somewhere; the sample as a whole holds those more often.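 For each line, cells grew in 96-well plates with the test compound present at a single concentration for 48 hours.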 The source made the active and inactive calls. The calls were made as follows: active = growth percent below 10; inactive = the rest.

Legend:
Assay in all cases: NCI-60 one-dose screen, 48 h (100 = growth as untreated, 0 = no growth, -100 = all killed)
Settings in all cases: 10 µM unless noted
[1] = test system: HT29 colon
[2] = test system: SNB-75 CNS
[3] = test system: SNB-19 CNS
[4] = test system: U251 CNS
[5] = test system: PC-3 prostate
[6] = test system: SK-MEL-5 melanoma
[7] = test system: UACC-62 melanoma
[8] = test system: LOX IMVI melanoma
[9] = test system: SK-MEL-28 melanoma
[10] = test system: SK-MEL-2 melanoma
[11] = test system: EKVX NSCLC
[12] = test system: SN12C renal
[13] = test system: UO-31 renal
[14] = test system: TK-10 renal
[15] = test system: ACHN renal
[16] = test system: CAKI-1 renal
[17] = test system: A498 renal
[18] = test system: CCRF-CEM leukemia
[19] = test system: MOLT-4 leukemia

Measured: growth

O=C1/C=C/[C@@H](O)[C@@H]2C[C@@H](O)C[C@H]2/C=C/CCC[C@H](CCc2ccc3ncccc3c2)O1
active: [1] -19.6% | [6] -95.8% | [7] 4.66% | [8] -66.5% | [9] -0.806% | [10] -18.3% | [11] 3.05% | [12] 6.22% | [13] -0.158% | [14] -23.9% | [15] 5.12% | [16] -10.2% | [17] -36.4% | [18] 7.39% | [19] -35.7%
inactive: [2] 33.2% | [3] 28.9% | [4] 21.7% | [5] 18.3%

COc1cc2nc(-c3ccc(Cl)cc3)cc(OCCCN3CCCCC3)c2cc1OC
inactive: [1] 18.1% | [2] 18.2% | [3] 70.5% | [4] 48.7% | [5] 42.9% | [9] 60% | [10] 65.7% | [11] 66.2% | [12] 41.8% | [13] 41.8% | [14] 89.9% | [15] 34% | [18] 49% | [19] 37.1%
active: [6] -18.5% | [7] -32.6% | [8] -45.2% | [16] 0.0525%

CC1(C)CC(=O)C2=C(C1)N(c1ccc(F)cc1F)C(N)=C(C#N)C2c1cc(Br)ccc1F (stereo unspecified)
inactive: [1] 83.5% | [2] 67.1% | [3] 85.8% | [4] 94.8% | [5] 76.8% | [6] 93% | [7] 91.1% | [8] 57.5% | [9] 109% | [10] 94% | [11] 94.8% | [12] 96.6% | [13] 81.3% | [14] 104% | [15] 94.9% | [16] 92.4% | [18] 91.8% | [19] 88.9%

CN[C@@H](C)C(=O)N[C@H]1CCS[C@H]2CC(C)(C)[C@@H](C(=O)N[C@H]3c4ccccc4C[C@H]3OCC#CC#CCO[C@@H]3Cc4ccccc4[C@@H]3NC(=O)[C@H]3N4C(=O)[C@@H](NC(=O)[C@H](C)NC)CCS[C@H]4CC3(C)C)N2C1=O
inactive: [1] 112% | [2] 16.5% | [3] 97.1% | [4] 100% | [5] 102% | [6] 66.2% | [7] 102% | [8] 69.7% | [9] 107% | [10] 73.7% | [11] 121% | [12] 97.8% | [13] 97.8% | [14] 130% | [15] 106% | [16] 99.9% | [18] 25.1% | [19] 95.5%

CNCCOc1nc2c3cnccc3cc(-c3cc(OC)c(OC)c(OC)c3)c2c2ccncc12
active: [1] -39.9% | [2] -64.6% | [3] -8.3% | [5] -13.4% | [6] -97.7% | [7] -62.1% | [8] -46.8% | [9] -71.6% | [10] -77.5% | [11] -45.9% | [12] -36.9% | [13] -42.7% | [14] -34.2% | [15] -73.8% | [16] -31% | [17] -87.2% | [18] -13.1% | [19] -15.1%

CCCCCC(=O)Oc1ccc(/C(=C(\C)c2ccccc2)c2ccc(OCCN3CCCCC3)cc2)cc1
inactive: [2] 92% | [3] 89.6% | [4] 71.7% | [5] 72.2% | [6] 83.9% | [7] 91% | [8] 84% | [9] 71.4% | [10] 81.3% | [11] 93.7% | [12] 79.5% | [13] 59.8% | [14] 85.1% | [15] 96.2% | [16] 88.6% | [18] 85.1% | [19] 63.7%

COc1ccc(C(=O)c2nc3ccccc3n2CC(=O)c2ccc(Cl)cc2)cc1
inactive: [1] 16.1% | [3] 48.2% | [4] 22.7% | [5] 34.9% | [6] 20.5% | [7] 13.2% | [8] 39.2% | [9] 45.5% | [10] 63.5% | [11] 86% | [12] 45.5% | [13] 45.6% | [14] 51.7% | [15] 48.6% | [17] 72.5% | [18] 13.8% | [19] 17.2%
active: [2] 1.37%

O=S(=O)(NCCNc1nccc(-c2c(-c3cccc(O)c3)nc3occn23)n1)c1ccccc1
inactive: [1] 38.1% | [2] 87.8% | [3] 94.8% | [4] 95.4% | [5] 85.3% | [6] 33.7% | [8] 53.7% | [9] 34.1% | [10] 61.3% | [11] 109% | [12] 72.7% | [13] 101% | [14] 130% | [15] 82.1% | [16] 78.3% | [18] 80.9% | [19] 94.2%
active: [7] 8.22%

COc1cc(OC)cc(C(=O)C[n+]2cccc3cc[nH]c32)c1
inactive: [1] 97.1% | [2] 86.9% | [3] 93.1% | [4] 102% | [5] 96.5% | [6] 97.3% | [7] 89.8% | [8] 93.8% | [9] 100% | [10] 103% | [11] 98% | [12] 87.3% | [13] 71.2% | [14] 118% | [15] 101% | [16] 89% | [17] 92.1% | [18] 99.2% | [19] 105%

O=C(CCN1CCCC1)Nc1ccc2c(NCc3ccccc3)c3ccccc3nc2c1
active: [1] 3.9% | [2] -15.4% | [3] 5.52% | [4] 1.05% | [5] -4.59% | [7] -16.1% | [8] -45.6% | [10] -1.81% | [11] 4.75% | [12] -5.99% | [13] 1.35% | [14] 1.15% | [15] 9.88% | [16] 5.35% | [18] -23.6% | [19] -17.5%
inactive: [6] 17.2% | [9] 32.1%

CCCCCN1C=C/C(=C\C(=O)N(C)c2ccc(OC(F)(F)F)cc2)c2ccccc21
inactive: [1] 81.2% | [2] 104% | [3] 96.9% | [4] 95.4% | [5] 93.7% | [6] 96.5% | [7] 89.3% | [8] 101% | [9] 109% | [10] 101% | [11] 87.2% | [12] 96% | [13] 77.4% | [14] 105% | [15] 108% | [16] 89.4% | [18] 104% | [19] 95.8%

O=C1OC(Cc2ccccc2)C1c1ccccc1 (stereo unspecified)
inactive: [1] 106% | [2] 92.1% | [3] 99.1% | [4] 97.5% | [5] 106% | [6] 98.9% | [7] 94.2% | [8] 99.3% | [9] 109% | [10] 102% | [11] 97.5% | [12] 97.7% | [13] 89% | [14] 89.4% | [15] 104% | [16] 97% | [18] 109% | [19] 101%

C=C1C(=O)O[C@H]2[C@H]1CC/C(CNC(=O)/C=C/c1cccc(OC)c1)=C\CC[C@@]1(C)O[C@@H]21
active: [1] -36.7% | [7] -26.6% | [8] 0.442% | [9] -48.7% | [11] -20.2% | [12] 6.02% | [13] -94.6% | [14] -37.7% | [15] -79.7% | [16] -71.9% | [18] 1.02% | [19] -3.23%
inactive: [2] 90.1% | [3] 55.5% | [5] 36% | [6] 67.8% | [10] 55.6%

CCCCCN1C=C/C(=C\C(=O)n2ccc3ccccc32)c2ccccc21
inactive: [1] 80.6% | [2] 90.9% | [3] 106% | [4] 91.1% | [5] 85.3% | [6] 97.3% | [7] 67% | [8] 92% | [9] 104% | [10] 96.9% | [11] 69.3% | [12] 89.9% | [13] 49.4% | [14] 110% | [15] 93.5% | [16] 70.6% | [18] 94.6%

CCOC(=O)Oc1c(OC)cc(C(=O)c2ccc(OC)c(OC(=O)CCl)c2OC)cc1OC
active: [10] 8.91%
inactive: [1] 35.9% | [2] 36.3% | [3] 22.8% | [4] 19% | [5] 23% | [6] 34.9% | [7] 30.6% | [8] 43.5% | [9] 47.4% | [11] 70% | [12] 42.4% | [13] 46.6% | [14] 39.1% | [15] 36% | [16] 30.3% | [18] 15.9% | [19] 29.6%

C=C1C(=O)O[C@H]2[C@H]1CC/C(COC(=O)NCC(C)c1ccc(CC(C)C)cc1)=C\CC[C@@]1(C)O[C@@H]21 (stereo partly specified)
active: [1] -60.6% | [2] -5.57% | [4] -22.3% | [5] 0.0191% | [7] -37.7% | [8] -83.8% | [9] -66.7% | [10] -45.2% | [11] -6.2% | [12] -57% | [13] -100% | [14] -36.1% | [15] -100% | [16] -23.9% | [18] -24.2% | [19] -8.4%
inactive: [6] 17.1%
